Bead autofluor – compound fluorescence in toxin protease inhibitor counterscreen; hit rate 3.1% among 360,000; fluorescence intensity (test concentration not listed); compound autofluorescence counterscreen, microsphere flow cytometry; hits give high values; in the data active = fluorescence intensity above about 16000; inconclusive = no clear call, values can overlap the other calls
BoNT A protease – inhibitors of Botulinum neurotoxin A light chain protease. multiplex microsphere protease substrate cleavage, flow cytometry. inhibition, % at 10 µM. hit rate 0.17% among 360,000. AID 588499
BoNT F protease – blocks Botulinum neurotoxin F light chain protease; Multiplex microsphere protease cleavage assay, flow cytometry; inhibition, % at 10 µM; hit rate 0.22% among 360,000; in the data active = inhibition above about 35%, passing the limit was not always enough; inconclusive = no clear call, values can overlap the other calls
Anthrax LF prot – inhibitors of Bacillus anthracis lethal factor protease. multiplex microsphere protease cleavage assay, LF. P15917. hit rate 0.12% among 360,000. inhibition, % at 10 µM
Target sequence (P15917 whole entry, looked up): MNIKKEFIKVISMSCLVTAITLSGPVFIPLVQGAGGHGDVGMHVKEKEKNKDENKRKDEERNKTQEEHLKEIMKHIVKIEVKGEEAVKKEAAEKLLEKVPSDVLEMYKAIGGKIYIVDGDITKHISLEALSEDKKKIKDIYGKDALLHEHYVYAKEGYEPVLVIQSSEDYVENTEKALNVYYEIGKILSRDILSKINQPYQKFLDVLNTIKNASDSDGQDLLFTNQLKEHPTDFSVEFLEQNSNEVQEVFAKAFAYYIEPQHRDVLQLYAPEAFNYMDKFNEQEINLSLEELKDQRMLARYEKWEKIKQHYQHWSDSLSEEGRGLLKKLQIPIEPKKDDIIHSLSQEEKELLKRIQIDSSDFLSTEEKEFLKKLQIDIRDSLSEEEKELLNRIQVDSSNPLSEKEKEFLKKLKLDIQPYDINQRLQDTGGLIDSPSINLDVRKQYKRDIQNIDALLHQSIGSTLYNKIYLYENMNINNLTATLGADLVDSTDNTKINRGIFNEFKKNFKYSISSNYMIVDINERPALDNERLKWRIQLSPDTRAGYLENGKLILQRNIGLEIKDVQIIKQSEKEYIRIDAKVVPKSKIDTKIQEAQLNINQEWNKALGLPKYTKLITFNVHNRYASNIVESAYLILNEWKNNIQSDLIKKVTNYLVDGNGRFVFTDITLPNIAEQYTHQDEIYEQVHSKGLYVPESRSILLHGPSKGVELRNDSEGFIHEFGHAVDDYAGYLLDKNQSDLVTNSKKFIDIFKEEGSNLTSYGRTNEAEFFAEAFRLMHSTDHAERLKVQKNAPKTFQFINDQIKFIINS
Numbers stand for hits; n = inactive; u = inconclusive; ! = not confirmed by another sample. Compounds with a hit are over-represented: about 3.5% of the library has one in this group of screens. Cut-off read from the data, not from the text of the source, unless noted: active = inhibition above about 30%; inconclusive = no clear call, values can overlap the other calls; inactive = below that.

SMILES	Bead autofluor	BoNT A protease	BoNT F protease	Anthrax LF prot
OCc1cccc(-c2csc(C(O)(c3ccccc3)C(F)(F)F)n2)c1 (stereo unspecified)	n	n	n	n
COc1cc(C(=O)NCCc2ccc3c(c2)OCCO3)ccc1OCC(=O)N1CCOCC1	16542	n	n	n
COc1ccc(NC(C)C(=O)Nc2ccc(C#N)cc2)cc1Cl (stereo unspecified)	22894	u	n	n
Cc1nc(C(F)(F)F)ccc1C(=O)N1CCC1(C)C(=O)Nc1ccc2c(c1)OCO2 (stereo unspecified)	n	n	n	n
O=C(OCn1ncc(Br)c(Br)c1=O)c1ccccc1Cl	n	n	n	n
Cc1ccc(NC(=O)CSc2nnc(-c3cnccn3)n2Cc2ccco2)cc1	17381	n	n	n
CC(C)(CN1CCCN(CC(C)(C)C(=O)O)C1=O)C(=O)O	n	n	n	n
O=C(NCc1cccc(F)c1)c1cccc2c1C(=O)c1ccc(N3CCC(Cc4ccccc4)CC3)cc1S2(=O)=O	n	n	n	n
COc1ccc(-n2cnnc2SCc2csc(-c3ccccc3)n2)cc1	22341	u	n	n
CC1=C(C(=O)N2CCOCC2)CC(CC(=O)NC2CCCCC2)C(=O)N1Cc1ccc(C(C)(C)C)cc1 (stereo unspecified)	n	n	n	n
CC1(C)NC(=O)N(CCCOc2ccc(Br)cc2Cl)C1=O	23298	n	n	n
Cc1cc2c(=O)[nH]c(N)nc2[nH]1	n	n	n	n
Cc1ccc(S(=O)(=O)n2nc(-c3ccc(Cl)cc3)nc2NCc2ccco2)cc1	23333	u	n	n
Cc1nc2ncnn2c(N2CCN(C(c3ccccc3)c3ccccc3)CC2)c1C	18747	n	n	n
O=[N+]([O-])c1cccc(/C=C/c2ccc3cccc(O)c3n2)c1	n	n	u	n
CCCC(NS(=O)(=O)c1ccc(Br)cc1)C(=O)O (stereo unspecified)	25446	n	n	n
CC(C(=O)Nc1ccc(Br)cc1C(=O)c1ccccc1)N1CCCCC1 (stereo unspecified)	19761	n	n	n
O=S1(=O)CC(N2CCN(CCO)CC2)CN1Cc1cn(Cc2ccccc2C(F)(F)F)nn1 (stereo unspecified)	n	n	n	n
O=C(Oc1c(Cl)cc(Cl)c2cccnc12)N1CCOCC1	u	u	n	u
CCOC(=O)c1c(C)[nH]c(C)c1C(=O)COC(=O)c1ccc(S(=O)(=O)N(CC)CC)cc1	16763	u	n	n
COc1cccc(C2NC(=O)NC(C)=C2C(=O)Nc2ccc(C)cc2)c1OC (stereo unspecified)	n	n	n	n
C/C=C(\C)CN1CCN(c2ccccc2F)CC1	23234	n	n	n
CCCCOC(=O)C1=C(C)Nc2ncnn2C1c1cccc(OC)c1 (stereo unspecified)	23328	n	n	n
CC(C)=CCCC(C)CN(C)CCc1ccccn1 (stereo unspecified)	21319	n	n	n
CCc1nnc(NC(=O)c2oc3ccccc3c2COC(C)C)s1	n	n	n	n
SMILES	Bead autofluor	BoNT A protease	BoNT F protease	Anthrax LF prot
CCN(C)C1CN(Cc2cn(Cc3ccc(Cl)cc3)nn2)S(=O)(=O)C1 (stereo unspecified)	n	n	n	n
Cc1cccc(CN2CCN(c3ccccn3)CC2)c1	23318	u	n	n
CCSc1cnn(-c2ccccc2)c(=O)c1SCC	n	n	n	n
CCCc1cc(-c2n[nH]c(C)c2-c2ccc(C(=O)OCC)o2)c(O)cc1O	19356	n	n	n
O=C(NCCN1CCC(n2c(=O)[nH]c3ccccc32)CC1)C(c1ccccc1)c1ccccc1	n	n	n	n
COC(=O)Cc1c(O)ccn(Cc2cccc3ccccc23)c1=O	21316	n	n	n
COc1ccc(CN2CCOCC2)cc1OC	n	n	n	n
COc1cc2nc(C3CCC3)n(NC(=O)c3ccco3)c(=O)c2cc1OC	n	n	n	n
Cc1cccc(NC(=O)c2cccc3c2C(=O)c2ccccc2-3)c1	23188	n	n	n
O=C(Nc1ccc2c(c1)OCO2)c1ccc2nc([C@@H]3O[C@H](CO)[C@H](O)[C@H](O)[C@H]3O)[nH]c2c1	n	n	n	n
Cc1cccc(CSc2nc3sc(C)c(C)c3c(=O)n2Cc2ccco2)c1	n	n	n	n
CCOc1ccc(N/C=C/C(=O)c2ccc(OC)c(OC)c2)cc1	n	n	n	n
CCCC(=O)C1=C(N2CCCCC2)CC(C)(C)C(C(=O)OC)C1=O (stereo unspecified)	n	n	n	n
CC1CN(C=O)CC(C)N1CCN1C(C)CN(C=O)CC1C (stereo unspecified)	n	n	n	n
O=C(c1ccccc1[N+](=O)[O-])N1CCC(Cc2ccccc2)CC1	22923	n	n	n
NS(=O)(=O)c1ccc(NC(=O)c2ccc(S(=O)(=O)N3CCc4ccccc43)cc2)cc1	n	n	n	n
CCOC(=O)c1ccc(NC(=O)CC2C(=O)N(c3ccccc3)C(=O)N2CCCOC)cc1 (stereo unspecified)	19974	n	n	n
FC(F)(F)c1cc(-c2ccco2)nc(N2CCN(Cc3ccccc3)CC2)n1	21755	n	n	n
Cc1cc(C)n(CCNC(=O)c2ccco2)n1	n	n	n	n
Cc1c(C(=O)NCc2ccc(C(F)(F)F)cc2)sc(=O)n1Cc1ccc(S(=O)(=O)N(C)C)cc1	n	n	n	n
CC1(C)NC(=O)N(CC(=O)Nc2nc(-c3ccc(F)cc3)cs2)C1=O	18087	n	n	n
O=C1CCN(c2ncccc2[N+](=O)[O-])CC1	n	n	n	n
O=C1CC2(CCCC2)C(=O)N1CN1CCN(S(=O)(=O)c2cc(F)ccc2F)CC1	n	n	n	n
CCc1ccc(N2CSC3=C(C#N)C(c4cccs4)CC(=O)N3C2)cc1 (stereo unspecified)	25679	n	n	n
CCOC(=O)c1ccc(NC(=O)CSC2=NC(=O)C(CC)C(=O)N2)cc1 (stereo unspecified)	16464	n	n	n
SMILES	Bead autofluor	BoNT A protease	BoNT F protease	Anthrax LF prot
Cc1coc(NC(=O)CSc2nc(-c3ccc(Cl)cc3)cc(C(F)(F)F)c2C#N)n1	16407	n	n	n
CCCN1CNC(=S)N(c2cccc(C)c2C)C1	n	u	n	n
CC1CCN(S(=O)(=O)c2ccc3c(c2)CCN3C(=O)CCC(=O)O)CC1	21818	n	n	n
Cn1sc(NC(=O)c2ccccc2Cl)nc1=O	24069	n	n	n
CC1CCC(C(C)C)C(OC(=O)COC(=O)c2ccc(N)cc2)C1 (stereo unspecified)	n	n	n	n
CCOC(=O)NC(CC(=O)O)c1ccc(OC)c(OC)c1 (stereo unspecified)	16400	n	n	n
O/C(=C\c1nc2ccccc2nc1/C=C(\O)c1ccccc1)c1ccccc1	n	67	n	30
CN1C(=S)SC(N(O)C(=O)NC2CCCCC2)C1(C)C (stereo unspecified)	21404	u	n	n
O=C1c2cccnc2C(O)N1Cc1ccccc1 (stereo unspecified)	n	n	n	n
O=C(c1cccs1)N(C(=O)c1cccs1)c1ccc(Br)cn1	22230	n	n	n
CCCCN(c1ccccc1)S(=O)(=O)c1ccc2c(c1)CCN2C(=O)CCC(=O)O	22207	n	n	n
COc1ccc2c(c1)Cc1cc(NC(=O)c3ccccc3-c3ccccc3C(=O)O)ccc1-2	n	n	n	n
Cc1nnc(NC(=O)CCSc2ccc(Cl)cc2)s1	n	n	n	n
CC(C(=O)NCC1CCCO1)N(C(=O)c1snc(C(N)=O)c1N)c1cccc(F)c1 (stereo unspecified)	n	n	n	n
Cc1nnc(SCC(=O)NCc2cccs2)n1-c1ccccc1	n	n	n	n
